SSB-PriA inh – inhibitors of Klebsiella pneumoniae PriA binding to SSB C-terminal tail | inhibition, % at 33 µM | AID 1272365 | AlphaScreen SSBct-PriA binding, biotinylated peptide | 430,000 compounds, 0.6% hits; in the data active means inhibition mostly above about 37%, no sharp cut-off; inactive means mostly below about 20%;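 further: plate controls were negative control peptide for no effect and reference peptide for full effect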
SARS 3CLpro inh – SARS-CoV 3CLpro protease inhibition. P0C6X7. recombinant SARS-CoV 3CLpro, quenched FRET peptide cleavage. inhibition, % at 6 µM. 290,000 compounds, 0.14% hits; in the data active means inhibition above about 12%
Y pestis TopoI – inhibitors of Yersinia pestis topoisomerase I; Y. pestis Topo-I cleavage product accumulation, plate reader; activity, % at 10 µM; 360,000 compounds, 0.064% hits; AID 504884; in the data active means activity above about 50%, passing the limit was not always enough
MazEF act – activators of E. coli MazEF toxin-antitoxin RNase; activation, % at 20 µM; AID 504720; FAM/BHQ RNA-DNA oligo cleavage fluorescence, 5 h; 350,000 compounds, 0.32% hits; in the data active means activation above about 50%
Target sequence (P0AE70 whole entry, looked up): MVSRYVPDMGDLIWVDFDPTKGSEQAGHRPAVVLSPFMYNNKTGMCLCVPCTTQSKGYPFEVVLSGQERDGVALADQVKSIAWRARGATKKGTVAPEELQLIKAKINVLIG
* marks the source's active call; other numbers are inactive results; . = no result shown. Shown are actives, neighbours in structure and some others; about 0.9% of the full set was active somewhere.

SMILES	SSB-PriA inh	SARS 3CLpro inh	Y pestis TopoI	MazEF act
Cc1cc(=O)n(CCC(=O)O)c(N)n1	-3	.	.	.
COc1ccc(NC(=S)NN=C2CC(C)(C)Oc3ccc(O)cc32)cc1	47*	.	.	.
O=C(NCCSc1ncc(-c2ccccc2)[nH]1)c1ccccc1Cl	-7	.	.	.
COc1ccc(CCS(=O)(=O)NCC2CCN(Cc3ccco3)CC2)cc1	1	.	.	.
CC1=Nc2ccccc2C1=Cc1sc(=O)n(CC(=O)N2CCCC2)c1O	-4	.	.	.
O=C(C1CC1(c1ccccc1)c1ccccc1)N1CCOCC1 (configuration not stated)	55*	-5	4	10
CCc1ccc(Nc2n[n+](-c3ccccc3)c(-c3ccc(C(=O)O)cc3)s2)cc1	-5	-4	7	4
Oc1ccc(CNc2ccccc2Br)c2cccnc12	-1	.	.	.
c1ccc2c(C(c3ccc4c(c3)OCO4)c3c[nH]c4ccccc34)c[nH]c2c1	37*	.	.	.
CC1(C)CC(=O)C(N=Nc2cc3c(cc2[N+](=O)[O-])OCCO3)=C(O)C1	2	0	6	93*
CCc1ccc2c(c1)C(NC(C)=O)C(=O)N2CC (configuration not stated)	-10	4	-3	12
O=C(c1ccc2ncsc2c1)N1CCCCC1	-9	-5	4	0
O=C(O)c1nn(Cc2ncc(-c3cccc(Cl)c3)o2)c(=O)c2ccccc12	4	-3	52*	-6
COc1ccccc1-c1cc2c(SCC(=O)Nc3ccccc3C(F)(F)F)nccn2n1	-6	.	.	.
Cc1ccc(S(=O)(=O)Nc2ccc(O)c3cccnc23)cc1	12	2	5	2
O=C(N/N=C/c1cccnc1)c1ccc(NC(=O)C(c2ccccc2)c2ccccc2)cc1	.	-3	-2	61*
O=[N+]([O-])c1ccc(O)c2cccnc12	4	-1	10	-7
Nc1c(C(=O)Nc2ccc(S(=O)(=O)N3CCCC3)cc2)sc2nc3ccc(OC(F)(F)F)cc3cc12	-10	-2	-1	402*
CSc1ccc(-c2sc(Nc3cccc4ccccc34)n[n+]2-c2ccccc2)cc1	47*	4	-15	8
Cc1cc(OC(=O)c2ccccc2[N+](=O)[O-])c([N+](=O)[O-])c(=O)[nH]1	99*	-5	-1	8
COc1ccc(NS(=O)(=O)c2ccc(OC)c(N(C)S(=O)(=O)c3ccc(Cl)cc3)c2)cc1	2	2	-10	-6
Cc1ccc2c(c1)N(C(=O)CSc1ncccc1C#N)CCO2	-5	.	.	.
Cc1ccc(-c2csc(NNC3=NCCCCC3)n2)cc1	62*	.	.	.
COc1cc(C(CC(=O)c2ccc(Cl)cc2)Sc2ccccc2)cc(OC)c1OC (configuration not stated)	-9	.	.	.
CCCN1CCCc2cc(CCNS(C)(=O)=O)ccc21	70*	.	.	.
SMILES	SSB-PriA inh	SARS 3CLpro inh	Y pestis TopoI	MazEF act
OC(Cn1c2ccccc2c2ccccc21)C[n+]1cccc2ccccc21 (configuration not stated)	-7	1	-7	51*
CCCCOC(=O)Nc1nnc(/C=C/c2ccc(OC)cc2)s1	-2	1	53*	-4
CCOC(=O)Nc1ccc2c(c1)Nc1ccccc1S2	53*	-2	-25	-5
CC1=NN(c2ccccc2)C(=O)C1C(=O)c1cccc(Cl)c1 (configuration not stated)	-13	.	.	.
COc1ccc(NC(=O)CCCN2C(=O)CN(C)C2=O)c(OC)c1	57*	.	-2	16
O=C(c1cc(-c2ccc(F)cc2)c[nH]1)N1CCc2ncncc2C1	-16	.	.	.
Cc1ccc(OCc2cc(C(=O)N3CCCCCCC3)no2)cc1C	-33	-4	27	3
Cc1cc(=O)oc2cc(OCC(O)Cn3c(C)nc4ccccc43)ccc12 (configuration not stated)	-6	.	.	.
Cc1cc(/C=C2\C(=O)NC(=O)N(c3cccc(Br)c3)C2=O)c(C)n1C	-18	0	4	230*
COc1ccc(N/C=C\C(=O)c2ccc(C)cc2)cc1OC	-11	5	6	255*
O=c1oc2ccccc2n1CCOc1ccc2ccccc2c1	-12	.	.	.

Assay outcomes (PubChem BioAssay)
